Sampled rows, rich in hits. Any-hit rate of the full collection: about 7.9%.
MARV entry inh – qHTS for inhibitors of binding or entry into cells for Marburg Virus | Marburg virus pseudotyped entry inhibition, cell reporter | Potency, µM (series often up to 37.8 µM), without a hit: top-dose activity change, negative = inhibition, usual class: inhibitors | hit rate 1.8% among 300,000; calls by dose curve; tested in HEK293 cells; note: potency is the fitted concentration of half-maximal effect
HCV inhibitor – qHTS Assay for Inhibitors of Hepatitis C Virus (HCV); Potency, µM (doses to about 41.8 µM), for inactives: at the highest dose activity change, negative = inhibition, usual class: inhibitors; Huh7.5.1 HCVcc-Cre infection, luciferase reporter, 44 h; hit rate 3.4% among 340,000; AID 651820, 2012; active = well fitted inhibition curve with a large enough effect; inconclusive = small, poorly fitted or top-dose-only effect, or another doubt; inactive = no such curve, though single readings can be large or run the other way; note: potency is the fitted concentration of half-maximal effect
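Cells seeded at 1,000/well and cultured 4 h, then compounds added followed by HCVcc-Cre virus (~0.5 moi). After 44 h further culture, luciferase substrate was added, plates held 15 min at room temperature, and luminescence read for 15 sec.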
HCMV antiviral – qHTS Assay for inhibitors of the human cytomegalovirus (HCMV). HFF cells, HCMV-luciferase reporter, 72 h; stronger effect = lower value. activity change, negative = inhibition, % at 57.5 µM. hit rate 4.5% among 410,000. AID 1259415, 2018; in the data active = activity change below about -60%; inconclusive = no clear call, values can overlap the other calls; inactive = above about -39%
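HFF cells seeded 16 h at 37C, treated with compounds, infected with luciferase-reporter HCMV at MOI 1 PFU/cell; luciferase read at 72 h post infection, normalized to buffer-only and Salinomycin controls.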
LASV entry inh – qHTS for Inhibitors of binding or entry into cells for Lassa Virus | Lassa virus pseudotype entry inhibition, cell reporter | Potency, µM (doses to about 37.9 µM), for inactives: at the top dose activity change, negative = inhibition, actives largely listed as inhibitors | hit rate 1.2% among 300,000 | AID 540256, 2011; calls by dose curve; tested in HEK293 cells; note: potency is the fitted concentration of half-maximal effect; nearly all actives have a fitted effect of over 50% in size
FMDV inh – High Throughput Screening for Foot and Mouth Disease Virus Antivirals. FMDV antiviral cell-based qHTS. Potency, µM (titrated, usually from 57.9 µM), for inactives: at the top dose activity change, negative = inhibition, most hits filed as inhibitors. hit rate 1.2% among 410,000. AID 1159524, 2015; calls by dose curve; tested in HEK293T cells; note: read-out not given here; potency is the fitted concentration of half-maximal effect; nearly all actives have a fitted effect of over 45% in size
Numbers without * were called inactive; u = inconclusive; x = not tested or not shown; + = active, no number; ! = repeats disagree; [ ] = another dose, or the depositor's remark. % is set by controls: 0 for no effect and ±100 for the full control effect.

SMILES	MARV entry inh	HCV inhibitor	HCMV antiviral	LASV entry inh	FMDV inh
CCOC(=O)c1ccc(NC(=O)c2ccc3c(c2)OCO3)cc1	u	u	-8	u	12%
COc1ccc(NC(=O)O/N=C2/CCCc3ccc(OC)cc32)cc1	u	2.8µM*	-73*	u	1%
CCOCCCNC(=O)C(c1ccc(C)cc1)N(Cc1cccs1)C(=O)c1ccccc1O (stereo not given)	u	2%	-38	11µM*	54%
CC(=O)Oc1c(C)cc(Cl)cc1C(=O)Nc1ccc([N+](=O)[O-])cc1Cl	1.5µM*	u	-98*	3.7µM*	-19%
COc1ccc(CCNS(=O)(=O)c2ccc3c(c2)NC(=O)C(C)S3)cc1OC (stereo not given)	u	25µM*	-20	-9%[46.1 µM]	-16%
CCc1cc(-c2[nH]ncc2-c2ccc(OC)cc2)c(O)cc1O	u	4µM*	-98*	u	11µM*
CCOc1ccccc1CNC(=O)c1cc2oc3ccccc3c2n1CC	3.3µM*	u	-70*	5.2µM*	-14%
CC1Sc2ccc(S(=O)(=O)N3CCC(C(=O)N(C)Cc4ccco4)CC3)cc2NC1=O (stereo not given)	u	u	-20	u	u
COc1ccc(/C=N/Nc2cc(C)nc3ccc(OC)cc23)c(OC)c1	u	10µM*	-105*	u	u
CCOc1ccc(CNC(=O)c2cc3oc4ccccc4c3n2C)cc1	4µM*	-14%	-83*	u	5%
CC1CCCN(c2c([N+](=O)[O-])cc(C(=O)O)cc2[N+](=O)[O-])C1 (stereo not given)	x	-2%	-101*	x	-5%
CCc1cc(CNC(=O)c2ccc3nc(Cc4ccc(OC)c(OC)c4)oc3c2)on1	x	4.5µM*	-15	x	-21%
CCCCOCc1cc(CN2CCN(c3cccc(Cl)c3)CC2)c(O)c2ncccc12	u	x	-100*	u	0%
Cc1ccccc1NC(=O)CSc1nnc(NC(=O)C2CC2)s1	u	21%	3	u	-5%
CN(CC(=O)Nc1c(Cl)cccc1Cl)C(=O)CCC1CCCC1	1%[46.1 µM]	7%	-18	11%[46.1 µM]	-1%
COc1ccc(CNC(=O)CCn2nc(C)c3c(C)n(-c4ccccc4)nc3c2=O)cc1OC	x	x	-2	3%[46.1 µM]	-14%
Cc1csc(-c2nc3ccccc3n2C(C(=O)NC(C)(C)C)c2cc3ccccc3o2)c1 (stereo not given)	x	x	126	x	24%
C#CCCCO/N=C1/C[C@@H](O)[C@@H](O)[C@@H]2[C@H]3C(=O)N(c4ccc(F)cc4F)C(=O)[C@@H]3CC[C@@H]12	-8%[14.2 µM]	x	x	x	x
Cc1cc(N2CCN(C)CC2)nc2ccc(NC(=O)c3ccc(C(C)(C)C)cc3)cc12	u	x	-106*	5%[46.1 µM]	u
Cc1ccc(Sc2c(C=O)c3ccccc3n2C)cc1	u	11µM*	-91*	u	u
CC(=O)Nc1ccc2c(c1)Cc1c-2cc(Br)c(N)c1Br	u	11µM*	-22	20%	30%
NS(=O)(=O)c1ccc(N2CCN(CCOc3ccc(Cl)cc3)CC2)nc1	u	u	-84*	u	u
COc1ccc(OC)c(NC(=O)NNC(=O)CCCOc2ccc(Cl)cc2C)c1	-8%[46.1 µM]	u	-12	-11%	-12%
FC(F)(F)c1cc(CO[C@@H]2CCCN[C@@H]2c2ccccc2)cc(C(F)(F)F)c1	x	3.5µM*	24	x	u
Cc1[nH]c2ccccc2c1SCc1n[nH]c(=S)n1C	x	-23%	-78*	x	-22%
SMILES	MARV entry inh	HCV inhibitor	HCMV antiviral	LASV entry inh	FMDV inh
Cc1nn(-c2ccccc2)c(N)c1N=Nc1cccc(S(=O)(=O)N2CCOCC2)c1	u	22µM*	-68*	u	-18%
COc1ccc(C(CNS(=O)(=O)c2ccc(NC(C)=O)c(OC)c2)N2CCCCC2)cc1 (stereo not given)	-4%	5%	20	u	43%
CN1CCN(CCCNC(=O)Cn2ncc3c4ccccc4n(C)c3c2=O)CC1	x	-17%	9	x	-17%
CCN(C#N)c1nc(N(C)C)nc(N(C)C)n1	19%	10µM*	-12	-4%	0%
O=C(c1ccc(F)cc1)N1CCC(c2ccccc2)C1 (stereo not given)	-14%[46.1 µM]	4%	43	-8%	36%
COc1ccc(C2=NS(=O)(=O)N(C)C(C(=O)N3CCOCC3)=C2)cc1OC	x	6%	-34	x	-17%
Cc1ccc(C)c(N2CCN(C(=O)CN3C(=O)c4ccccc4C3=O)CC2)c1	-7%	19%	0	-1%	u
O=C(N/N=C/c1ccoc1)c1ccc(Br)cc1	x	5%	-17	x	24%
c1ccc(COc2ccccc2CNC23CC4CC(CC(C4)C2)C3)cc1	u	u	-97*	u	-12%
C=CCc1cc(Cl)ccc1OCCOCCNC(C)(C)C	x	u	-71*	x	-21%
CCCC(=O)Nc1cccc(-c2cn3c(C)csc3n2)c1	x	x	-12	16%[46.1 µM]	4%
Cc1ccc(NC(=O)COC(=O)Cc2cccs2)cc1S(=O)(=O)N1CCOCC1	3%	26%	-19	-5%	0%
CCN(Cc1ccncc1)Cc1ccc2c(c1)CN(C(=O)c1ccccc1-n1cccn1)CCO2	x	x	x	x	-10%
N#CC1(NC(=O)COC(=O)c2ccccc2[N+](=O)[O-])CCCCC1	u	-1%	0	11%	21%
O=[N+]([O-])c1cc(Cl)cc(/C=N\Nc2ccccn2)c1O	u	u	-103*	u	-29%
CC1CN=C(c2cc(Cl)c(N)c(Cl)c2)c2c3ccccc3[n+]([O-])n21 (stereo not given)	x	x	55	x	x
Cc1c(C(=O)OCC(=O)N2CCN(c3ccccc3)CC2)oc2ccccc12	5%[46.1 µM]	-28%	-21	-17%[46.1 µM]	-1%
CCOC(=O)c1c(NC(=O)c2nn(C)cc2[N+](=O)[O-])sc(C)c1C	6%[46.1 µM]	3.5µM*	66	11%	6%
Cc1ccc(NC(=O)c2cc([N+](=O)[O-])ccc2N2CCOCC2)cc1S(=O)(=O)N1CCOCC1	u	x	10	-16%	-17%
O=S(=O)(c1ccc(Cl)cc1)N1CCN(Cc2ccncc2)CC1	0%[46.1 µM]	10%	4	5%[46.1 µM]	-14%
Cc1ccc(-c2nc(SCC(=O)N3CCc4ccccc43)c3c(=O)n(C)c(=O)n(C)c3n2)cc1	x	x	-2	18%[46.1 µM]	-7%
O=C(Cn1ncc(Cl)c(Cl)c1=O)NC1CCS(=O)(=O)C1 (stereo not given)	x	-26%	-63*	x	-14%
CCOc1ccc2nc(NC(=O)CS(=O)(=O)c3ccc(Cl)cc3)sc2c1	x	x	+	u	-14%
O=C(Cc1ccc(Cl)cc1)NC1CC1	3%[46.1 µM]	20%	6	-1%[46.1 µM]	-6%
